According to PubChem BioAssay AID1159580 (chemical genetic matrix, 2015):
Out of some 5,500 compounds screened, about 2,000 (36%) were called active. About 18% were inconclusive and are not listed. No stated cut-off is given here; in the data, active means normalized growth mostly below about 0.91 (no sharp cut-off); inconclusive means no clear call, values can overlap the other calls; inactive means mostly above about 0.92. The list shows a part of the results.

Assay: chemical genetic growth profiling, strain panel (AID 1159580);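 further: tested at 20 µM; growth read once vehicle control cultures reached saturation at 30 °C; 1 = growth at the plate median or of vehicle wells; lower values mean less growth of the strain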
Conditions: S. cerevisiae deletion strains, growth OD
[1] = locus YAR019C, strain CDC15, active compounds read low
[2] = locus YBL105C, strain PKC1, active compounds read low
[3] = locus YBR135W, strain CKS1, active compounds read low
[4] = locus YBR136W, strain MEC1, active compounds read low
[5] = locus YBR160W, strain CDC28, active compounds read low
[6] = locus YDL017W, strain CDC7, active compounds read low
[7] = locus YDL028C, strain MPS1, active compounds read low
[8] = locus YDL101C, strain DUN1, active compounds read low
[9] = locus YDL108W, strain KIN28, active compounds read low
[10] = locus YDL214C, strain PRR2, active compounds read low
[11] = locus YDR052C, strain DBF4, active compounds read low
[12] = locus YDR054C, strain cdc34, active compounds read low
[13] = locus YDR226W, strain ADK1, active compounds read low
[14] = locus YDR477W, strain SNF1, active compounds read low
[15] = locus YER123W, strain YCK3, active compounds read low
[16] = locus YER133W, strain GLC7, active compounds read low
[17] = locus YFL009W, strain cdc4, active compounds read low
[18] = locus YFL029C, strain CAK1, active compounds read low
[19] = locus YFR003C, strain YPI1, active compounds read low
[20] = locus YFR019W, strain FAB1, active compounds read low
[21] = locus YFR028C, strain CDC14, active compounds read low
[22] = locus YGR040W, strain KSS1, active compounds read low
[23] = locus YGR052W, strain FMP48, active compounds read low
[24] = locus YGR092W, strain DBF2, active compounds read low
[25] = locus YHR030C, strain SLT2, active compounds read low
[26] = locus YHR079C, strain IRE1, active compounds read low
[27] = locus YHR082C, strain KSP1, active compounds read low
[28] = locus YHR205W, strain SCH9, active compounds read low
[29] = locus YIL147C, strain SLN1, active compounds read low
[30] = locus YJL095W, strain BCK1, active compounds read low
[31] = locus YJL157C, strain FAR1, active compounds read low
[32] = locus YJR016C, strain ILV3, active compounds read low
[33] = locus YJR066W, strain TOR1 (second series), active compounds read low
[34] = locus YJR066W, strain TOR1, active compounds read low
[35] = locus YKL048C, strain ELM1, active compounds read low
[36] = locus YKL067W, strain YNK1, active compounds read low
[37] = locus YKL101W, strain HSL1, active compounds read low
[38] = locus YKL193C, strain SDS22, active compounds read low
[39] = locus YKL203C, strain TOR2, active compounds read low
[40] = locus YLR113W, strain HOG1, active compounds read low
[41] = locus YLR133W, strain CKI1, active compounds read low
[42] = locus YLR403W, strain SFP1, active compounds read low
[43] = locus YML070W, strain DAK1, active compounds read low
[44] = locus YMR001C, strain CDC5, active compounds read low
[45] = locus YMR205C, strain PFK2 (second series), active compounds read low
[46] = locus YMR277W, strain FCP1, active compounds read low
[47] = locus YNL006W, strain LST8, active compounds read low
[48] = locus YNL020C, strain ARK1, active compounds read low
[49] = locus YNL161W, strain CBK1, active compounds read low
[50] = locus YNL183C, strain NPR1, active compounds read low
[51] = locus YNL207W, strain RIO2, active compounds read low
[52] = locus YNL222W, strain SSU72, active compounds read low
[53] = locus YNL307C, strain MCK1 (second series), active compounds read low
[54] = locus YOL078W, strain AVO1, active compounds read low
[55] = locus YOL136C, strain PFK27, active compounds read low
[56] = locus YOR061W, strain CKA2, active compounds read low
[57] = locus YOR119C, strain RIO1, active compounds read low
[58] = locus YOR231W, strain MKK1, active compounds read low
[59] = locus YOR329C, strain SCD5, active compounds read low
[60] = locus YPL031C, strain PHO85, active compounds read low
[61] = locus YPL153C, strain RAD53, active compounds read low
[62] = locus YPL204W, strain HRR25, active compounds read low
[63] = locus YPL209C, strain IPL1, active compounds read low
[64] = locus YPL256C, strain CLN2, active compounds read low
[65] = locus YPR025C, strain CCL1, active compounds read low
[66] = locus YPR106W, strain ISR1, active compounds read low
[67] = locus YPR111W, strain DBF20, active compounds read low
[68] = strain NNK1, active compounds read low
[69] = strain TSCII, active compounds read low

Measured: normalized growth

CSc1ccc(/C=C(\C)[N+](=O)[O-])cc1
active: [1] 0.0932 | [2] 0.0831 | [3] 0.0817 | [4] 0.0817 | [5] 0.0827 | [6] 0.0813 | [7] 0.0841 | [8] 0.1 | [9] 0.0841 | [10] 0.0925 | [11] 0.103 | [12] 0.0952 | [13] 0.09 | [14] 0.104 | [15] 0.0983 | [16] 0.0958 | [17] 0.0931 | [18] 0.0921 | [19] 0.0893 | [20] 0.092 | [21] 0.0831 | [22] 0.103 | [23] 0.138 | [24] 0.105 | [25] 0.132 | [26] 0.122 | [27] 0.141 | [28] 0.00725 | [29] 0.0876 | [30] 0.142 | [31] 0.084 | [32] 0.0861 | [33] 0.0953 | [34] 0.158 | [35] 0.106 | [36] 0.0912 | [37] 0.103 | [38] 0.0867 | [39] 0.115 | [40] 0.176 | [41] 0.0883 | [42] -0.00294 | [43] 0.0932 | [44] 0.0857 | [45] 0.0912 | [46] 0.0923 | [47] 0.088 | [48] 0.0937 | [49] 0.0836 | [50] 0.129 | [51] 0.0937 | [52] 0.0888 | [53] 0.103 | [54] 0.0847 | [55] 0.0905 | [56] 0.0875 | [57] 0.109 | [58] 0.137 | [59] 0.0819 | [60] 0.11 | [61] 0.112 | [62] 0.0976 | [63] 0.0829 | [64] 0.156 | [65] 0.0822 | [66] 0.0856 | [67] 0.188 | [68] 0.0909 | [69] 0.0882

C/C(=C\c1ccc2c(c1)OCO2)[N+](=O)[O-]
active: [1] 0.0944 | [2] 0.089 | [3] 0.0821 | [4] 0.0972 | [5] 0.096 | [6] 0.103 | [7] 0.108 | [8] 0.101 | [9] 0.107 | locus YDL132W, strain cdc53, active compounds read low 0.121 | [10] 0.0871 | [11] 0.302 | [12] 0.1 | [13] 0.112 | [14] 0.0948 | [15] 0.0987 | [16] 0.0948 | [17] 0.0975 | [18] 0.0944 | [19] 0.123 | [20] 0.0927 | [21] 0.108 | [22] 0.0949 | [23] 0.11 | [24] 0.0972 | [25] 0.107 | [26] 0.113 | [27] 0.12 | [28] 0.00121 | [29] 0.108 | [30] 0.107 | locus YJL128C, strain PBS2, active compounds read low 0.124 | [31] 0.084 | [32] 0.0841 | [33] 0.0942 | [34] 0.105 | [35] 0.106 | [36] 0.0865 | [37] 0.0966 | [38] 0.0838 | [39] 0.107 | [40] 0.126 | [41] 0.0901 | [42] -0.000823 | [43] 0.0897 | [44] 0.0887 | [45] 0.0868 | [46] 0.0888 | [47] 0.0816 | [48] 0.0897 | [49] 0.0823 | [50] 0.114 | [51] 0.091 | [52] 0.0831 | [53] 0.0968 | [54] 0.0833 | [55] 0.0926 | [56] 0.0859 | [57] 0.11 | [58] 0.108 | [59] 0.0841 | [60] 0.0922 | [61] 0.101 | [62] 0.0962 | [63] 0.0837 | [64] 0.128 | [65] 0.0836 | [66] 0.0862 | [67] 0.142 | [68] 0.0961 | [69] 0.0923
